From publication PMC11006913
Substitutions are numbered along the chain they refer to.

What was measured:
Assay in all cases: PBM; 200 nM protein, PBS
Conditions in all cases: dsDNA, one strand shown
VENTX [1] = target: T1, VENTX (Homo sapiens, UniProt O95231 78-163, R121Q)
T1 sequence: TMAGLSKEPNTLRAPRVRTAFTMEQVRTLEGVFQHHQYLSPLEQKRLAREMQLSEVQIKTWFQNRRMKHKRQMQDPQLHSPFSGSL

VENTX [2] = target: T2, VENTX (Homo sapiens, UniProt O95231 78-163)
T2 sequence: T1 sequence with Q44R

ALX4 [3] = target: ALX4 (Homo sapiens, UniProt Q9H161 200-286)
VENTX [4] = target: T3, VENTX (Homo sapiens, UniProt O95231 78-163, Y115F)
T3 sequence: T1 sequence with Y38F, Q44R

ALX4 [5] = target: ALX4 (Homo sapiens, UniProt Q9H161 200-286, Q225E)
NKX2-6 [6] = target: T4, NKX2-6 (Homo sapiens, UniProt A6NCS4 118-204, R150C)
T4 sequence: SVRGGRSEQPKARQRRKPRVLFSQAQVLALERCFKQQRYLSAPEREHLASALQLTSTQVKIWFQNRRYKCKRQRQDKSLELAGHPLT

ALX3 [7] = target: ALX3 (Homo sapiens, UniProt O95076 139-225, N203Q)
NKX2-6 [8] = target: T5, NKX2-6 (Homo sapiens, UniProt A6NCS4 118-204)
T5 sequence: T4 sequence with C33R

ALX3 [9] = target: ALX3 (Homo sapiens, UniProt O95076 139-225)
VAX1 [10] = target: VAX1 (Homo sapiens, UniProt Q5SQQ9 86-172)
ALX3 [11] = target: ALX3 (Homo sapiens, UniProt O95076 139-225, L168Q)
NKX2-6 [12] = target: T6, NKX2-6 (Homo sapiens, UniProt A6NCS4 118-204, F151L)
T6 sequence: T4 sequence with C33R, F34L

ALX3 [13] = target: ALX3 (Homo sapiens, UniProt O95076 139-225, L168V)
VAX1 [14] = target: VAX1 (Homo sapiens, UniProt Q5SQQ9 86-172, T142I)
ALX3 [15] = target: ALX3 (Homo sapiens, UniProt O95076 139-225, N203S)
VAX1 [16] = target: VAX1 (Homo sapiens, UniProt Q5SQQ9 86-172, K157R)
HOXA7 [17] = target: HOXA7 (Homo sapiens, UniProt P31268 116-202)
HOXB6 [18] = target: HOXB6 (Homo sapiens, UniProt P17509 132-218, K202E)
HOXA7 [19] = target: HOXA7 (Homo sapiens, UniProt P31268 116-202, W177C)
HOXB6 [20] = target: HOXB6 (Homo sapiens, UniProt P17509 132-218)
HOXC10 [21] = target: HOXC10 (Homo sapiens, UniProt Q9NYD6 254-340)
HOXC10 [22] = target: HOXC10 (Homo sapiens, UniProt Q9NYD6 254-340, K271E)
HOXA2 [23] = target: HOXA2 (Homo sapiens, UniProt O43364 129-215, R185T)
ALX1 [24] = target: ALX1 (Homo sapiens, UniProt Q15699 118-204, L144V)
PITX2 = PITX2 (Homo sapiens, UniProt Q99697 72-157)
HOXA2 [25] = target: HOXA2 (Homo sapiens, UniProt O43364 129-215, R185K)
ALX1 [26] = target: ALX1 (Homo sapiens, UniProt Q15699 118-204, L144R)
HOXA2 [27] = target: HOXA2 (Homo sapiens, UniProt O43364 129-215, Y150S)
NKX3-2 [28] = target: NKX3-2 (Homo sapiens, UniProt P78367 192-278, P234S)
ALX1 [29] = target: ALX1 (Homo sapiens, UniProt Q15699 118-204)
HOXA2 [30] = target: HOXA2 (Homo sapiens, UniProt O43364 129-215)
NKX3-2 [31] = target: NKX3-2 (Homo sapiens, UniProt P78367 192-278)
Sequence of NKX3-2 (Homo sapiens, UniProt P78367 192-278) (P78367 192-278): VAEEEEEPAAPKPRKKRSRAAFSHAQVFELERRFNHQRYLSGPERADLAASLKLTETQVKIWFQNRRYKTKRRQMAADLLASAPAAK

Sequence of ALX3 (Homo sapiens, UniProt O95076 139-225) (O95076 139-225): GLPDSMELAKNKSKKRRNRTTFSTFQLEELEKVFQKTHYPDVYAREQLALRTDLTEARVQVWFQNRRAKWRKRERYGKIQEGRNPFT
Sequence of HOXA7 (Homo sapiens, UniProt P31268 116-202) (P31268 116-202): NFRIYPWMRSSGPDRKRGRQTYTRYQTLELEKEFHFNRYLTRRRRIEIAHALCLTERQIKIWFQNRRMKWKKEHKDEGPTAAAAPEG
Sequence of ALX3 (Homo sapiens, UniProt O95076 139-225, L168V) (O95076 139-225 L168V): as the sequence (O95076 139-225) above, with L30V counted along it
Sequence of ALX3 (Homo sapiens, UniProt O95076 139-225, L168Q) (O95076 139-225 L168Q): as the sequence (O95076 139-225) above, with L30Q counted along it
Sequence of ALX3 (Homo sapiens, UniProt O95076 139-225, N203Q) (O95076 139-225 N203Q): as the sequence (O95076 139-225) above, with N65Q counted along it
Sequence of ALX3 (Homo sapiens, UniProt O95076 139-225, N203S) (O95076 139-225 N203S): as the sequence (O95076 139-225) above, with N65S counted along it
Sequence of HOXA7 (Homo sapiens, UniProt P31268 116-202, W177C) (P31268 116-202 W177C): as the sequence (P31268 116-202) above, with W62C counted along it
Sequence of ALX1 (Homo sapiens, UniProt Q15699 118-204, L144V) (Q15699 118-204 L144V): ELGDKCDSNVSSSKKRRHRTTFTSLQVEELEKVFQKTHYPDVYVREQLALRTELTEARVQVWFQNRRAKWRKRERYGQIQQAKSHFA
Sequence of HOXB6 (Homo sapiens, UniProt P17509 132-218, K202E) (P17509 132-218 K202E): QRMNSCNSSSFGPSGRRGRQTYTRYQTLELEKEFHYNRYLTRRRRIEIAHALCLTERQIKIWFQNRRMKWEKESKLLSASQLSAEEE
Sequence of HOXC10 (Homo sapiens, UniProt Q9NYD6 254-340, K271E) (Q9NYD6 254-340 K271E): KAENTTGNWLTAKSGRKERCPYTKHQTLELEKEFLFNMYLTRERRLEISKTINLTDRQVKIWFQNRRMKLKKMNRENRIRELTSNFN
Sequence of HOXA2 (Homo sapiens, UniProt O43364 129-215, R185K) (O43364 129-215 R185K): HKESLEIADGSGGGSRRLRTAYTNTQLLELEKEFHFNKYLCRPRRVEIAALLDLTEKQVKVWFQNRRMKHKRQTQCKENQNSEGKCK
Sequence of VAX1 (Homo sapiens, UniProt Q5SQQ9 86-172, T142I) (Q5SQQ9 86-172 T142I): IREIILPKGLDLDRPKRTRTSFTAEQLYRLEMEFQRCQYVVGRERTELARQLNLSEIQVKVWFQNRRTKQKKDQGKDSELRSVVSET
Sequence of ALX1 (Homo sapiens, UniProt Q15699 118-204) (Q15699 118-204): as the sequence (Q15699 118-204 L144V) above, with V27L counted along it
Sequence of ALX1 (Homo sapiens, UniProt Q15699 118-204, L144R) (Q15699 118-204 L144R): as the sequence (Q15699 118-204 L144V) above, with V27R counted along it
Sequence of HOXA2 (Homo sapiens, UniProt O43364 129-215) (O43364 129-215): as the sequence (O43364 129-215 R185K) above, with K57R counted along it
Sequence of HOXA2 (Homo sapiens, UniProt O43364 129-215, Y150S) (O43364 129-215 Y150S): as the sequence (O43364 129-215 R185K) above, with Y22S, K57R counted along it
Sequence of HOXB6 (Homo sapiens, UniProt P17509 132-218) (P17509 132-218): as the sequence (P17509 132-218 K202E) above, with E71K counted along it
Sequence of HOXA2 (Homo sapiens, UniProt O43364 129-215, R185T) (O43364 129-215 R185T): as the sequence (O43364 129-215 R185K) above, with K57T counted along it
Sequence of VAX1 (Homo sapiens, UniProt Q5SQQ9 86-172, K157R) (Q5SQQ9 86-172 K157R): as the sequence (Q5SQQ9 86-172 T142I) above, with I57T, K72R counted along it
Sequence of NKX3-2 (Homo sapiens, UniProt P78367 192-278, P234S) (P78367 192-278 P234S): as the sequence (P78367 192-278) above, with P43S counted along it
Sequence of ALX4 (Homo sapiens, UniProt Q9H161 200-286, Q225E) (Q9H161 200-286 Q225E): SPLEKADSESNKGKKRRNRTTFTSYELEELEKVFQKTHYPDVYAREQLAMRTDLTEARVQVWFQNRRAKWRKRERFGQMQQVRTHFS
Sequence of VAX1 (Homo sapiens, UniProt Q5SQQ9 86-172) (Q5SQQ9 86-172): as the sequence (Q5SQQ9 86-172 T142I) above, with I57T counted along it
Sequence of ALX4 (Homo sapiens, UniProt Q9H161 200-286) (Q9H161 200-286): as the sequence (Q9H161 200-286 Q225E) above, with E26Q counted along it
Sequence of HOXC10 (Homo sapiens, UniProt Q9NYD6 254-340) (Q9NYD6 254-340): as the sequence (Q9NYD6 254-340 K271E) above, with E18K counted along it

Question: How did the binding signal (VENTX [1]) turn out when CGCCTGCC was run?
Answer: Its binding signal is 8.19 upbm affinity estimate (log intensity, higher = more binding, comparable within an allelic series).

Question: What about the binding signal (VENTX [2]) of the same sequence?
Answer: Its binding signal is 8.35 upbm affinity estimate (log intensity, higher = more binding, comparable within an allelic series).

Question: What about the binding signal (ALX4 [3]) of the same sequence?
Answer: The binding signal was 7.81 upbm affinity estimate (log intensity, higher = more binding, comparable within an allelic series).

Question: And the binding signal (VENTX [4])?
Answer: The binding signal was 8.31 upbm affinity estimate (log intensity, higher = more binding, comparable within an allelic series).

Question: And the binding signal (ALX4 [5])?
Answer: The binding signal was 8.15 upbm affinity estimate (log intensity, higher = more binding, comparable within an allelic series).

Question: And the binding signal (NKX2-6 [6])?
Answer: The binding signal was 9.32 upbm affinity estimate (log intensity, higher = more binding, comparable within an allelic series).

Question: And the binding signal (ALX3 [7])?
Answer: Its binding signal is 7.68 upbm affinity estimate (log intensity, higher = more binding, comparable within an allelic series).

Question: What about the binding signal (NKX2-6 [8]) of the same sequence?
Answer: The binding signal was 9.1 upbm affinity estimate (log intensity, higher = more binding, comparable within an allelic series).

Question: What about the binding signal (ALX3 [9]) of the same sequence?
Answer: Its binding signal is 7.56 upbm affinity estimate (log intensity, higher = more binding, comparable within an allelic series).

Question: And the binding signal (VAX1 [10])?
Answer: The binding signal was 7.07 upbm affinity estimate (log intensity, higher = more binding, comparable within an allelic series).

Question: And the binding signal (ALX3 [11])?
Answer: Its binding signal is 7.74 upbm affinity estimate (log intensity, higher = more binding, comparable within an allelic series).

Question: And the binding signal (NKX2-6 [12])?
Answer: Its binding signal is 9.19 upbm affinity estimate (log intensity, higher = more binding, comparable within an allelic series).

Question: And the binding signal (ALX3 [13])?
Answer: Its binding signal is 7.77 upbm affinity estimate (log intensity, higher = more binding, comparable within an allelic series).

Question: And the binding signal (VAX1 [14])?
Answer: Its binding signal is 7.24 upbm affinity estimate (log intensity, higher = more binding, comparable within an allelic series).

Question: And the binding signal (ALX3 [15])?
Answer: The binding signal was 7.7 upbm affinity estimate (log intensity, higher = more binding, comparable within an allelic series).

Question: What about the binding signal (VAX1 [16]) of the same sequence?
Answer: The binding signal was 7.15 upbm affinity estimate (log intensity, higher = more binding, comparable within an allelic series).

Question: ACCCATTA was tested. Which binding signal (VENTX [1]) did it give?
Answer: The binding signal was 12.1 upbm affinity estimate (log intensity, higher = more binding, comparable within an allelic series).

Question: What about the binding signal (VENTX [2]) of the same sequence?
Answer: Its binding signal is 12.9 upbm affinity estimate (log intensity, higher = more binding, comparable within an allelic series).

Question: And the binding signal (HOXA7 [17])?
Answer: The binding signal was 11.2 upbm affinity estimate (log intensity, higher = more binding, comparable within an allelic series).

Question: What about the binding signal (VENTX [4]) of the same sequence?
Answer: The binding signal was 11.7 upbm affinity estimate (log intensity, higher = more binding, comparable within an allelic series).

Question: And the binding signal (HOXB6 [18])?
Answer: The binding signal was 9.84 upbm affinity estimate (log intensity, higher = more binding, comparable within an allelic series).

Question: And the binding signal (HOXA7 [19])?
Answer: The binding signal was 8.76 upbm affinity estimate (log intensity, higher = more binding, comparable within an allelic series).

Question: What about the binding signal (HOXB6 [20]) of the same sequence?
Answer: The binding signal was 11.8 upbm affinity estimate (log intensity, higher = more binding, comparable within an allelic series).

Question: For CCCCTCAG, which binding signal (VENTX [1]) is on record?
Answer: The binding signal was 8.25 upbm affinity estimate (log intensity, higher = more binding, comparable within an allelic series).

Question: What about the binding signal (VENTX [2]) of the same sequence?
Answer: The binding signal was 8.19 upbm affinity estimate (log intensity, higher = more binding, comparable within an allelic series).

Question: And the binding signal (HOXC10 [21])?
Answer: Its binding signal is 10.1 upbm affinity estimate (log intensity, higher = more binding, comparable within an allelic series).

Question: And the binding signal (VENTX [4])?
Answer: The binding signal was 8.01 upbm affinity estimate (log intensity, higher = more binding, comparable within an allelic series).

Question: What about the binding signal (HOXC10 [22]) of the same sequence?
Answer: Its binding signal is 10.1 upbm affinity estimate (log intensity, higher = more binding, comparable within an allelic series).

Question: With GTTATTCA as the sequence, how does the binding signal (VENTX [1]) read?
Answer: The binding signal was 9.35 upbm affinity estimate (log intensity, higher = more binding, comparable within an allelic series).

Question: What about the binding signal (VENTX [2]) of the same sequence?
Answer: The binding signal was 9.76 upbm affinity estimate (log intensity, higher = more binding, comparable within an allelic series).

Question: What about the binding signal (VENTX [4]) of the same sequence?
Answer: Its binding signal is 9.4 upbm affinity estimate (log intensity, higher = more binding, comparable within an allelic series).

Question: Which binding signal (VENTX [1]) does the source give for TACATATA here?
Answer: Its binding signal is 9.51 upbm affinity estimate (log intensity, higher = more binding, comparable within an allelic series).

Question: And the binding signal (VENTX [2])?
Answer: Its binding signal is 9.59 upbm affinity estimate (log intensity, higher = more binding, comparable within an allelic series).

Question: And the binding signal (VENTX [4])?
Answer: Its binding signal is 9.49 upbm affinity estimate (log intensity, higher = more binding, comparable within an allelic series).

Question: For AAATCTAC, which binding signal (VENTX [1]) is on record?
Answer: Its binding signal is 9.32 upbm affinity estimate (log intensity, higher = more binding, comparable within an allelic series).

Question: And the binding signal (VENTX [2])?
Answer: The binding signal was 9.65 upbm affinity estimate (log intensity, higher = more binding, comparable within an allelic series).

Question: What does the source list for CGGCCCCC?
Answer: binding signal (VENTX [1]): 8.06 upbm affinity estimate (log intensity, higher = more binding, comparable within an allelic series); binding signal (VENTX [2]): 8.05 upbm affinity estimate (log intensity, higher = more binding, comparable within an allelic series); binding signal (HOXA7 [17]): 8.26 upbm affinity estimate (log intensity, higher = more binding, comparable within an allelic series); binding signal (VENTX [4]): 8.12 upbm affinity estimate (log intensity, higher = more binding, comparable within an allelic series); binding signal (HOXA2 [23]): 7.13 upbm affinity estimate (log intensity, higher = more binding, comparable within an allelic series); binding signal (ALX1 [24]): 6.51 upbm affinity estimate (log intensity, higher = more binding, comparable within an allelic series); binding signal (ALX3 [7]): 7.78 upbm affinity estimate (log intensity, higher = more binding, comparable within an allelic series); binding signal (PITX2): 7.78 upbm affinity estimate (log intensity, higher = more binding, comparable within an allelic series); binding signal (HOXA2 [25]): 9.86 upbm affinity estimate (log intensity, higher = more binding, comparable within an allelic series); binding signal (ALX1 [26]): 6.5 upbm affinity estimate (log intensity, higher = more binding, comparable within an allelic series); binding signal (ALX3 [9]): 7.73 upbm affinity estimate (log intensity, higher = more binding, comparable within an allelic series); binding signal (ALX3 [11]): 7.68 upbm affinity estimate (log intensity, higher = more binding, comparable within an allelic series); binding signal (ALX3 [13]): 7.67 upbm affinity estimate (log intensity, higher = more binding, comparable within an allelic series); binding signal (HOXA2 [27]): 10.3 upbm affinity estimate (log intensity, higher = more binding, comparable within an allelic series); binding signal (HOXA7 [19]): 8.35 upbm affinity estimate (log intensity, higher = more binding, comparable within an allelic series); binding signal (NKX3-2 [28]): 10.4 upbm affinity estimate (log intensity, higher = more binding, comparable within an allelic series); binding signal (ALX1 [29]): 6.49 upbm affinity estimate (log intensity, higher = more binding, comparable within an allelic series); binding signal (ALX3 [15]): 7.76 upbm affinity estimate (log intensity, higher = more binding, comparable within an allelic series); binding signal (HOXA2 [30]): 7.15 upbm affinity estimate (log intensity, higher = more binding, comparable within an allelic series); binding signal (NKX3-2 [31]): 10.4 upbm affinity estimate (log intensity, higher = more binding, comparable within an allelic series)
